We go through twelve compounds from PubChem BioAssay.

The structures appear in SMILES notation. Inconclusive results are not listed. Calls of active or inactive are those of the source. Unless noted, the limit is not given here; nearly all actives have AC50 up to about 26 µM.

The nature of assay [1]: growth inhibition of DIPG glioma cells, dose response, cell-based, SU-DIPG-XIII, MIPE5.0, CellTiter-Glo, qHTS (AID 1347064; cut-off not given, nearly all actives have AC50 up to about 23 µM;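 as to AC50: cells exposed to compound for 48 hours before the viability read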). The conditions noted are these: SU-DIPG-XIII viability, CellTiter-Glo ATP luminescence.
Assay [2] in a line: JHH-DIPG-1 glioma cell viability, MIPE5.0 library, CellTiter-Glo luminescence, qHTS (AID 1347067).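 Also: cells exposed to compound for 48 hours before readout.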 Particulars: JHH-DIPG-1 glioma viability, CellTiter-Glo ATP luminescence.
Assay [3] in a line: SU-DIPG-XXV glioma cell viability, MIPE5.0 library, qHTS (AID 1347068; cut-off not given, nearly all actives have IC50 up to about 30 µM;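 as to IC50: cells exposed to compound for 48 hours before viability readout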).
Assay [4] in a line: viability loss in pontine glioma line – cell-based, SU-DIPG-XXV, MIPE5.0, CellTiter-Glo, qHTS, dose response (AID 1347065).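 Also: cells exposed to compound for 48 hours before ATP readout.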 The conditions noted are these: CellTiter-Glo ATP luminescence.
The nature of assay [5]: sensitizers of A549 cells to miR-34 induction, primary screen, imaging, A549 dox-inducible miR-34, nuclei and caspase counts (AID 1347080;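 active = compounds whose cell count with miR-34 switched on is under 0.7 times the count with it off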). Particulars: A549 miR-34 inducible, Hoechst nuclei count, 48 h.
Assay [6] in a line: survival rescue of mitochondrial mutant cells in low glucose, primary screen, MELAS cybrids, Rieske KO mouse fibroblasts, CellTiter-Glo (AID 1508586;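 active = mean z-score across replicates of 1.96 or higher in either the MELAS or the Rieske mutant cell line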;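 also: z relative to plate mean and SD of compound and empty wells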).
Assay [7] can be described thus: SU-DIPG-VI glioma cell viability, MIPE4.0 library, CellTiter-Glo luminescence, qHTS (AID 1347066; cut-off not given, nearly all actives have AC50 up to about 30 µM;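 also: cells exposed to compound for 48 hours before readout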). Particulars: CellTiter-Glo ATP luminescence.
[8] abbreviates: stronger effect = lower value, cell number ratio, induced over uninduced.
[9] abbreviates: measured here: relative caspase fold change +Dox/-Dox.
[10] abbreviates: measured here: total cells with miR-34 induction, stronger effect = lower value.
Where [11] appears, read: measured here: total cells without miR-34 induction.
Setting [12] is: MELAS cybrid survival, CellTiter-Glo 48 h, stronger effect = higher value.
Where [13] appears, read: Rieske KO mouse fibroblast survival, CellTiter-Glo 72 h.

With `Oc1ccc(C2CCN(c3ccnc4ccccc34)CC2)cc1O`, the values for the concentration at half-maximal activity (AC50) in assay [1] and in assay [2] were 16.6 µM (active) and 20.9 µM (active), respectively.
Take `C=C1[C@H](OC(=O)/C=C(\C)CC)C[C@@H](C(C)C)[C@@H]2[C@H]([C@@H](C)OC(C)=O)C(=O)C[C@@H]12`: the AC50 in assay [1] and in assay [2] was 18.6 µM (active) in each case. Besides, the result in assay [3] was inactive.
Consider `CN(Cc1ccccc1)C(=O)c1ccc(S(=O)(=O)Nc2ccccc2)cc1`, for which the compound was classed as inactive in assay [1], in assay [2] and in assay [3].
Consider `CCN(CCCOc1ccc2c(Nc3cc(CC(=O)Nc4cccc(F)c4)[nH]n3)ncnc2c1)CCOP(=O)(O)O`, for which the outcome in assay [1] and in assay [3] was inactive. In addition, in assay [4], the AC50 is 1.18 µM (active).
Take `C=CC(=O)Nc1cccc(Sc2nc(Nc3ccc(N4CCN(C)CC4)cc3)ncc2Cl)c1`: the AC50 is 2.09 µM (active) in assay [1], 1.48 µM (active) in assay [4] and 4.17 µM (active) in assay [2]. In assay [3], the IC50 was 1.66 µM (active). In addition, the results for the fold change in assay [5] (setting [8]) and in assay [5] (setting [9]) were 0.881 (inactive) and 1.05, respectively. The figures for the cell count in assay [5] (setting [10]) and in assay [5] (setting [11]) were 4990 and 5660, respectively. Moreover, the z-score in assay [6] (setting [12]) is -0.417 (inactive); in assay [6] (setting [13]), 0.935.
For the compound `CN(C)Cc1cccc(N=C(c2ccccc2)c2c(O)[nH]c3cc(C(=O)N(C)C)ccc23)c1`, the compound was classed as inactive in assay [1] and in assay [7]. For the same compound, the IC50 in assay [3] was 18.6 µM (active). For the same compound, the fold change in assay [5] (setting [8]) is 0.785 (inactive); in assay [5] (setting [9]) it was 1.01. For the same compound, the figures for the cell count in assay [5] (setting [10]) and in assay [5] (setting [11]) were 3180 and 4050, respectively. Also, the figures for the z-score in assay [6] (setting [12]) and in assay [6] (setting [13]) were -0.347 (inactive) and 0.635, respectively.
Take `Cc1cc(-c2cnn3c(NCC4CC(C)(O)C4)cc(Oc4cccnc4)nc23)ccc1C(=O)NC1CC1` (stereo unspecified): the call in assay [1] and in assay [3] was inactive. For the same compound, in assay [4], the AC50 is 1.48 µM (active).
Take `CSC[C@H]1CN(Cc2c[nH]c3c(N)ncnc23)C[C@@H]1O`: the compound was classed as inactive in assay [1], in assay [2] and in assay [3].
As for `Cc1nn(Cc2ccccc2Cl)c(C)c1CN(C)CC(O)COc1ccc(Cl)cc1` (stereo unspecified), the AC50 in assay [4] was 20.9 µM (active); in assay [2], 23.5 µM (active).
For `NC(=O)c1cnc2[nH]ccc2c1NC1C2CC3C[C@H]1CC(O)(C3)C2` (stereo partly specified), the AC50 in assay [4] was 9.34 µM (active).
As for `CC1(C)CC[C@]2(C(=O)O)CC[C@]3(C)C(=CC[C@@H]4[C@@]5(C)C[C@@H](O)[C@H](O)C(C)(C)[C@@H]5CC[C@]43C)[C@@H]2C1`, the half-maximal activity concentration (AC50) in assay [4] is 20.9 µM (active).
On the same count and under the same terms, the value for `O=C(NCCCNc1nc(Nc2cccc(CN3CCOCC3)c2)ncc1C1CC1)C1CCC1` was 7.42 µM (active).
